# Shown is part of a subset that was picked to be rich in hits.
# Vaccinia pol inh = blocks vaccinia virus processive DNA synthesis; in vitro processive DNA synthesis, absorbance read-out; hits give low values; normalized absorbance, % (test concentration not listed); actives 0.94% (n = 46,000); in the data active = normalized absorbance mostly below about 85%, no sharp cut-off; inactive = mostly above about 86%
# An asterisk follows results filed as active.
SMILES,Vaccinia pol inh
O=C(Nc1ccc(OC(F)(F)F)cc1)OC1CN(C(c2ccccc2)c2ccccc2)C1,101.8
OC(CN(Cc1ccccc1)Cc1ccccc1)Cn1c2ccccc2c2ccccc21 (stereo not given),100.6
COc1ccc(-c2cn3nc(N4CCC(C(=O)O)CC4)sc3n2)cc1,106.7
CN(C)Cc1c(O)ccc2cc(-c3nc4ccccc4o3)c(=O)oc12,101.2
Cc1nc2c3ccccc3nc(NN3C(=O)CCC3=O)n2n1,102.0
C/C=C/C(=O)Nc1ccc(-c2nc3ccc(C)cc3s2)cc1,104.9
c1ccc2sc(CCc3nc4ccccc4s3)nc2c1,98.5
O=C(c1cc2ccccc2c(=O)s1)N1CCOCC1,108.0
Cc1c(C)n(CCN(C)C)c2ccc(C(=O)OCCN(C)C)cc12,61.7*
C[n+]1cc2c3c(ccc2c2ccc4cc5c(cc4c21)OCO5)OCO3,93.4
C=CCn1c(C(Cc2ccccc2)NC(=O)c2ccccc2)nc2ccccc21 (stereo not given),102.1
COc1ccc2c(c1)c(C(=O)CSc1ccccc1)c(C)n2C,94.7
COc1ccc(-c2ccnc(SCc3ccc(Cl)cc3Cl)n2)cc1,110.8
O=C(/C=C/C(=O)c1ccc2ccccc2c1)c1ccccc1,98.1
Cc1cc(C)nc(NC(N)=NCCc2c[nH]c3ccccc23)n1,84.9*
O=C(O)c1ccc2c(c1)NC(=O)C1CCCN21 (stereo not given),47.5*
O=C1/C(=C/c2cc3ccccc3o2)CC/C1=C\c1cc2ccccc2o1,98.6
CCOC(=O)c1oc2ccccc2c1CO,77.0*
O=C(O)c1ccc(N2N=C(C(F)(F)F)/C(=C/c3ccc(OC(=O)c4cccs4)cc3)C2=O)cc1,23.3*
Cc1nc2ccccc2cc1C(=O)NCc1ccccn1,109.1
CC(Nc1cc(C)ccn1)=C(C#N)C#N,62.8*
Cc1c(C(=O)NCc2ccco2)cc(-c2ccccc2)n1CCSCc1c(F)cccc1Cl,100.5
COc1ccc2c(c1OC)CN1CCc3cc4c(cc3C1C2)OCO4 (stereo not given),99.9
CCc1ccc(-c2nc(CSCC(=O)NCc3ccccc3)c(C)o2)cc1,101.7
CCC(N=c1cc(-c2ccc(OC)cc2)oc2ccc(C)cc12)C(=O)O (stereo not given),97.9
SMILES,Vaccinia pol inh
CCOC(=O)CCc1c(CC(=O)OCC)c[nH]c1/C=N/O,31.1*
CC(=O)NCS(=O)(=O)c1ccc(C)cc1,99.4
C=CCN(C(=O)Cn1c(=O)n(-c2ccc(C)cc2)c(=O)c2sccc21)c1ccccc1,96.4
O=C(O)Cn1c2ccc(Cl)cc2c2nc3ccccc3nc21,53.4*
Nc1ccc(-c2cnc(-c3ccc(N)cc3)nc2)cc1,99.6
O=C(/C=C/c1ccco1)/C=C/c1ccco1,8.6*
Cc1cc(O)c(C(=O)Cc2ccccn2)c(O)c1,92.2
CCN1C(=O)/C(=C/C=C2/CCCN2C)N(c2ccccc2)C1=S,98.8
O=C(NC1CCCCC1)C(Cc1c[nH]c2ccccc12)NC(=O)C(c1ccccc1)c1ccccc1 (stereo not given),98.5
O=C(NC1CCCC1)C1CCN(S(=O)(=O)c2cccc3nonc23)CC1,102.2
CCOc1cccc2sc(NC(=O)c3ccccc3F)nc12,104.7
COC(=O)c1ccc2c(c1)NC(=O)C1CCCN21 (stereo not given),94.4
OC(CNC1CCCC1)Cn1c2ccccc2c2ccccc21 (stereo not given),80.1*
Cc1ccc(-c2nnc(N3CCCCC3)c3ccccc23)cc1S(=O)(=O)NCc1ccccn1,98.8
O/N=C/c1cccs1,124.1
O=C(Cc1ccccc1)c1ccccc1,104.3
COc1ccccc1NC(=O)c1c(NCc2sccc2C)sc2c1CCCC2,108.8
O=C(CSc1nnc(COc2ccc(Cl)cc2)o1)N1CCc2ccccc21,101.9
Cc1sc(/N=C/c2ccc(Br)s2)c(C(N)=O)c1C,100.8
Oc1c(Cl)cc(Cl)cc1/C=N/c1ccnn1-c1ccccc1,90.1
Cc1csc(NC(=O)c2ccccc2C(=O)O)c1-c1nc2ccccc2s1,71.7*
COc1ccc(OC)c(-c2n(C)c3ccccc3[n+]2C)c1,75.0
Cc1cc(N=Cc2cc(Cl)cc(Cl)c2O)no1,56.3*
COc1cc(SC#N)ccc1O,96.9
O=C(O)c1cc2ccc3cccc4ccc(c1)c2c34,77.0*
SMILES,Vaccinia pol inh
CN(C)/C=C/C=C1C(=O)CCCC1=O,45.0*
CC1CCCC(C)N1C(=O)COC(=O)c1ccc(C#N)cc1 (stereo not given),101.7
CCOc1ccc2c(c1)C(C)=CC(C)(C)[N+]2(C)C,105.2
O=C(c1ccc(Cl)cc1)c1cnc2n1CCC2,98.6
O=C(CSC1=NCCN1)Nc1cc(C(F)(F)F)ccc1Cl,100.8
O=C(NCCN1CCc2ccccc2C1)c1cc(-c2ccc(Br)s2)nc2ccccc12,98.5
COc1ccc2c(c1)c1ccccc1n2C,67.3*
CC(=O)n1c2ccccc2c2c(-c3ccccc3)c(N3CCOCC3)sc21,98.1
CCOC(=O)c1c(C)nn(C)c1C,98.7
CCCCC1CCC(c2ccc(C(=O)O)cc2)CC1 (stereo not given),51.0*
Cc1c(C)n(CC(O)CNC2CCCCC2)c2ccccc12 (stereo not given),99.9
CN(C)CCCn1cc(C2=C(c3c[nH]c4ccccc34)C(=O)NC2=O)c2ccccc21,67.5*
CCSc1nc2ncnc(N)c2[nH]1,100.1
CN(C1CCCCC1)S(=O)(=O)c1ccc(C(=O)Nc2nccs2)cc1,88.1
c1ccc(-c2cccs2)cc1,89.4
COc1ccc2[nH]c(O)c(N=O)c2c1,99.9
CCn1cc(CCC(=O)NC2CCCC(C)C2C)c2ccccc21 (stereo not given),87.4
CCOc1ccc(N2CCc3c2nc2ccc(Br)cc2c3N)cc1,98.9
Cc1ccccc1Nc1nccc(N(C)C)c1C#N,81.9*
C=CCOc1ccc(/C=C2\C(=O)N(c3ccc(S(N)(=O)=O)cc3)N=C2C(F)(F)F)cc1OC,99.9
CCCCN1CCc2c1nc1ccc(Br)cc1c2N,87.0*
O=C(c1ccc(S(=O)(=O)N2CCOCC2)cc1)N1CCN=C1SCc1c(F)cccc1Cl,103.1
Cc1ccnc(NC(=O)c2cc(-c3ccc(C)c(C)c3)n[nH]2)c1,92.4
O=C(CSc1nc2ccccc2nc1-c1ccccc1)NCC1CCCO1 (stereo not given),115.5
CC(=O)Nc1ccc(C(=O)OCC(=O)Nc2ccc3ccccc3c2)cc1,74.0
SMILES,Vaccinia pol inh
CC(=O)Nc1nc(C2CC2)cc(-c2ccccc2)c1C#N,84.6*
CCn1c(NCc2ccccn2)nc2ccccc21,112.8
CCOC(=O)c1sc(NC(=O)c2cccs2)nc1-c1ccccc1,107.8
O=C(NCc1ccsc1)C1CCCCN1 (stereo not given),117.1
O=C(N=c1scc(-c2ccccc2)n1-c1ccccc1)c1ccccc1,99.6
O=C(O)c1ccc(Cl)c(NC(=O)c2ccco2)c1,90.1
Nc1ccc(Br)cc1C(NCC(=O)O)c1ccccc1 (stereo not given),89.1
CCC(C)NC(=O)c1ccc(/C=C2/Sc3ccccc3NC2=O)cc1 (stereo not given),91.7
CN(C)c1ccc(C2NCC(CSc3nc4ccccc4s3)O2)cc1 (stereo not given),99.3

# Screening data: PubChem, ICCB-Longwood Screening Facility, Harvard Medical School
